Data on 90 compounds can be found in PubChem BioAssay AID588852 (The Scripps Research Institute Molecular Screening Center, 2011).

Usually inhibition stands for the drop in the measured response relative to a control, in per cent.

About 4,600 (1.3%) of roughly 360,000 compounds were called active. The sample as a whole holds a higher share of actives than the screen did. Values without a mark were called inactive.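 The calls were made as follows: active = percent inhibition above its own plate's cutoff, namely the mean of that plate's compound wells plus 3 SD; inactive = the rest.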

Chain of Muscarinic acetylcholine receptor M1 (Homo sapiens) (P11229 whole entry, looked up): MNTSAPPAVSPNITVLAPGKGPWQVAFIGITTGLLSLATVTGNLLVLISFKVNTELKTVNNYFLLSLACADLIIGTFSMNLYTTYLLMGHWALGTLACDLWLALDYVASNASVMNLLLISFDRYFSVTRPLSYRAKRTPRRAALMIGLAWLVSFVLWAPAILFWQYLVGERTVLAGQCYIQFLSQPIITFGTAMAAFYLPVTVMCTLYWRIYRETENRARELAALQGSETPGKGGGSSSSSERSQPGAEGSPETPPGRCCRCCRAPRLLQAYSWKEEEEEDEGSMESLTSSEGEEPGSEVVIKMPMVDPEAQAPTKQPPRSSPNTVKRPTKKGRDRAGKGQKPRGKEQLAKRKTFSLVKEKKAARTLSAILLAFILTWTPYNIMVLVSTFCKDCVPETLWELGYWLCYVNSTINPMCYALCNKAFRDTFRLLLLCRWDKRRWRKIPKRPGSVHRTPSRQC

The test has as its target Muscarinic acetylcholine receptor M1 (Homo sapiens) (UniProt P11229). Put plainly: human M1 muscarinic receptor antagonists, primary screen, CHO-K1 cells, Fluo-8 calcium fluorescence, 1536-well (AID 588852).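 Also: peak over basal fluorescence ratio during 140 s after agonist addition; 0% = ACh EC80 plus DMSO and 100% = DMSO alone without agonist.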 The settings on record: CHO-K1 hM1, Fluo-8 calcium fluorescence, ACh EC80 antagonist; at 3 µM; active compounds read high.
On to `CCN(Cc1ccncc1)C(=O)c1cccc(S(=O)(=O)N2CCOCC2)c1`, for which the inhibition is -4%.

`O=S(=O)(/C=C/c1ccccc1)N1CCNCC1`: the inhibition was -8.17%.

On to `Cc1ccc(C)c(NC(=O)C(OC(=O)c2ccc(C)s2)c2ccccc2)c1` (stereo not given), for which the inhibition was -2.69%.

Consider `COc1cc(C=C(OC(C)=O)c2ccc3c(c2)OCO3)cc(OC)c1OC`, for which the inhibition is 17.2%.

Turning to `O=C(NCCN1CCOCC1)c1ccccc1N1C(=O)[C@@H]2Cc3c([nH]c4ccccc34)C(c3cccc(Cl)c3)N2C1=O` (stereo not given in full), the inhibition was 9.91%.

For `Nc1nc2cc(Cl)ccc2n1N`, the inhibition was -2.44%.

In the case of `Cc1ccc2c(Cl)c(C(=O)NCCCn3ccnc3)sc2c1`, the inhibition was -10.2%.

`O=C(CSc1nc2ncccc2[nH]1)Nc1ccc2c(c1)OCCO2`: the inhibition was -2.03%.

For `COCc1cc(=O)[nH]c(-c2ccc(C(F)(F)F)cc2)n1`, the inhibition was -16.9%.

With `COc1cc(/C=C2/SC(=S)N(Cc3ccccc3)C2=O)cc(OC)c1O`, the inhibition is 30.7% (active).

For the compound `Cc1nn(Cc2ccc(C(=O)N3N=C(C(F)F)CC3(O)C(F)F)cc2)c(C)c1[N+](=O)[O-]` (stereo not given), the inhibition was -0.52%.

For `CCN1C(=O)[C@@H]2[C@@H]3CN(S(=O)(=O)c4ccccc4C)[C@@H](c4ccc(Cl)cc4)[C@@H]3C(=O)C[C@@H]2C1=O`, the inhibition was 4.67%.

Take `C/C=C/c1ccc(OCCCCN2CCC(C)CC2)c(OC)c1`: the inhibition was 10.4%.

Regarding `Cc1nc2ccc(C(=O)N(C)CC3CCCN(CCc4ccc(Cl)cc4)C3)cc2[nH]1` (stereo not given), the inhibition was 17.1%.

Regarding `Cc1ccc(Sc2ccc(NC(=O)c3ccc(F)cc3)cc2C#N)cc1`, the inhibition is 9.62%.

As to `COc1ccccc1NC(=S)NC(=O)C(C)C`, the inhibition is -7.13%.

Turning to `NC(=O)CC[C@@H]1NC(=O)[C@@H]2CCCN2C(=O)c2cc([N+](=O)[O-])cc(F)c2NCCC[C@@H](C(N)=O)NC1=O`, the inhibition is -13.1%.

On to `CC(=O)c1c(O)cc2n(c1=O)-c1ccc(Cl)cc1C2(C)C`, for which the inhibition is -13.4%.

Regarding `CCc1cccc(NC(=O)COC(=O)C2CCN(c3ccc(C(F)(F)F)cn3)CC2)c1`, the inhibition is 2.01%.

Take `O=C(Nc1cccc(Cl)c1)c1cc([N+](=O)[O-])ccc1N1CCN(CCO)CC1`: the inhibition was -7.1%.

`Cc1ccc(N(Cc2cc(=O)[nH]c3ccccc23)C(=O)CCl)cc1`: the inhibition was 41.3% (active).

Take `CC1CCCN(CCOCCOc2ccccc2-c2ccccc2)C1` (stereo not given): the inhibition was 5.61%.

On to `Cc1cccc(C(=O)N2CCC(c3nc4ccccc4s3)CC2)c1`, for which the inhibition was 41.2% (active).

For the compound `CC(NC(=O)COc1cccnc1[N+](=O)[O-])c1ccc(Cl)cc1Cl` (stereo not given), the inhibition was 42.6% (active).

As for `O=C(C=CC(=O)Nc1ccc(F)cc1F)Nc1ccc(F)cc1F`, the inhibition is -4.83%.

As for `CCSC(C)CC1C/C(=N/O)c2c(C)noc2C1` (stereo not given), the inhibition was 46.6% (active).

In the case of `Cc1ccc(C)c(N2CCN(C(=O)CCCn3c(=O)c4cccn4c4cccnc43)CC2)c1`, the inhibition was -0.03%.

In the case of `CCCC(=O)N1CCC1(C)C(=O)NCc1ccc(SC)cc1` (stereo not given), the inhibition was -8.63%.

As to `CC(=O)Nc1ccc(CNc2nc(NCCN(C)C)nc3cc(-c4ccccc4)sc23)cc1`, the inhibition is -17.6%.

Regarding `O=C(NC(Cc1ccc(O)cc1)C(=O)O)/C(=C/c1ccccc1)NC(=O)c1ccccc1` (stereo not given), the inhibition was -14.6%.

Consider `COc1cccc(OCc2cc(C(=O)N3CCN(C(=O)c4ccco4)CC3)no2)c1`, for which the inhibition was -3.65%.

For the compound `CC(=O)Nc1cc(-c2ccccc2F)cn2c(-c3cccc(C(F)(F)F)c3)cnc12`, the inhibition was -3.02%.

Regarding `Cc1cccc2c1-c1sc(C(=O)NCCCN3CCc4ccccc4C3)cc1CO2`, the inhibition was 58.2% (active).

As for `Cn1cnnc1Sc1ccc(CN2CCN(C3CCCC3)C(CCO)C2)o1` (stereo not given), the inhibition was 25.2% (active).

Take `CCN(CC)CCn1c2c(c(SCC(=O)Nc3ccc(C(C)C)cc3)nc1=O)CCC2`: the inhibition was 7.72%.

For `Cc1cc(NC(=O)c2cc3ccccc3o2)no1`, the inhibition is 0.12%.

For `Cc1cc2oc(=O)cc(CN(C)Cc3ccccc3)c2cc1Cl`, the inhibition was -3.35%.

Regarding `CCc1ccc[n+](-c2nc([O-])sc2C=O)c1`, the inhibition was -4.29%.

Take `COc1ccc(C[C@H]2CN3C(=NC[C@H]3C)N2CCNC(=O)CCC2CCCCC2)cc1`: the inhibition is 38.6% (active).

Regarding `CCc1ccc(N2CC(C(=O)NC3=NCCS3)CC2=O)cc1` (stereo not given), the inhibition is -11.6%.

`CC(=O)C1=CCC(c2ccccc2)N(S(=O)(=O)c2ccc(C)cc2)C1` (stereo not given): the inhibition is -10.8%.

For `CCOc1ccc(NC(=O)COc2ccc(S(=O)(=O)N3CCCC3)cc2)cc1`, the inhibition is 16%.

As for `CCNC(=S)N(CCN(CC)CC)Cc1cc2cc3c(cc2[nH]c1=O)OCO3`, the inhibition is -13.5%.

In the case of `Cc1nc(-c2nnc(SCC(=O)Nc3cc(C(F)(F)F)cc(C(F)(F)F)c3)n2C)cs1`, the inhibition is -3.69%.

For `CN(C)C(=O)c1cccc(-c2cnc3c(NC=O)cc(-c4ccc(F)cc4)cn23)c1`, the inhibition was -4.58%.

With `CN(C)c1cc[n+](Cc2ccccc2)cc1`, the inhibition was 21.7%.

Regarding `CCCCCC(O)(CCN1CCCCC1)c1ccccc1` (stereo not given), the inhibition was 99.8% (active).

On to `CC(C)(C)NC(=O)COc1ccc(CNc2ccc3[nH]c(=O)[nH]c3c2)cc1`, for which the inhibition was -1.62%.

Regarding `Cc1ccc(S(=O)(=O)NCCC(=O)NC2CCN(Cc3ccccc3)CC2)cc1`, the inhibition was -6.1%.

Consider `COc1ccc(CNC(=O)C(C)NCc2ccccc2Cl)cc1` (stereo not given), for which the inhibition was 1.81%.

Turning to `Cc1ccc(S(=O)(=O)c2nc(NCCCn3ccnc3)sc2Cl)cc1`, the inhibition is 29.2% (active).

Regarding `CC(=O)Nc1cccc(-c2ccnc3c2CC(C)(C(=O)NCc2ccco2)O3)c1` (stereo not given), the inhibition is -8.07%.

Take `CCCC[C@@H]1CN=C(N)N1CCc1cc(C(F)(F)F)cc(C(F)(F)F)c1`: the inhibition is 51.9% (active).

On to `O=C(CN1CCCCCC1)N1c2ccccc2Sc2ccc(C(F)(F)F)cc21`, for which the inhibition was 102% (active).

With `O=C1CCCC2=C1C(c1cccs1)n1nc(SCc3ccccc3)nc1N2` (stereo not given), the inhibition is -6.44%.

On to `Fc1ccc2[nH]c3c(N4CCSCC4)ncnc3c2c1`, for which the inhibition was 41.1% (active).

On to `CC1=C(C(=O)N(C(C)C)C(C)C)CC(CC(=O)NCCCCc2ccccc2)C(=O)N1CCC1=CCCCC1` (stereo not given), for which the inhibition was -20.5%.

Regarding `CN(C)C(=O)c1cccc(-c2cnc3sc(NCc4ccc5c(c4)OCO5)nn23)c1`, the inhibition was -4.01%.

With `Cc1ccc(S(=O)(=O)N2CC[C@H]3[C@@H](C2)C(=O)C[C@@H](c2ccccc2)N3S(=O)(=O)c2ccc(C)cc2)cc1`, the inhibition is -2.99%.

Regarding `CC1CCCCN1CCCNC(=O)Cn1ncc2c([nH]c3ccccc32)c1=O` (stereo not given), the inhibition is 3.02%.

Regarding `CCN(CC(=O)NC(C)C)C(=O)c1cc(S(=O)(=O)N2CCCCC2)ccc1N1CCCCC1`, the inhibition was -0.72%.

Take `C=CCn1c(=O)c2ccccc2n2c(SCC(=O)N3CCCc4ccccc43)nnc12`: the inhibition was 10.1%.

As for `CCC(=O)Nc1ccc2c(c1)nc(CCN1CCN(c3ccccn3)CC1)n2C`, the inhibition is 41.9% (active).

Turning to `CCCNC(=S)NC1CC2CCCC(C1)N2CC(C)C` (stereo not given), the inhibition is 29.5%.

For `O=C1C2C3C=CC(C3)C2C(=O)N1c1ncc([N+](=O)[O-])s1` (stereo not given), the inhibition was -4.85%.

For the compound `O=C(NCc1ccccc1Cl)C1CCN(c2ncnc3c2nc2n3CCCCC2)CC1`, the inhibition is -5.23%.

Take `FC(F)(F)c1ccccc1Cc1c(-c2ccccc2)nc2c3ccccc3ccn12`: the inhibition was -26%.

In the case of `COc1ccc2cc(C(=O)NCC3CCCO3)[nH]c2c1` (stereo not given), the inhibition is -11.4%.

In the case of `COc1ccc(-c2cc(C(=O)N(C)CC(=O)Nc3ccccc3Cl)c3ccccc3n2)cc1OC`, the inhibition is 21% (active).

Take `CCCn1c(C2CCCN2c2nc(-c3ccc(C)cc3)cs2)nc2cc(Cl)c(N3CCCCC3)cc21` (stereo not given): the inhibition was -10.7%.

Regarding `CN1CCN(NC(=O)c2ccc(S(=O)(=O)N3CCCCCC3)cc2)CC1`, the inhibition was -2.56%.

Take `O=S(=O)(c1cccc(Cn2nnc(-c3ccc(F)cc3)n2)c1)N1CCOCC1`: the inhibition was 27.1% (active).

Turning to `CC1(Cc2ccccc2C#N)C(=O)Nc2ccc(-c3ccc4[nH]ccc4c3)cc21` (stereo not given), the inhibition is 8.72%.

For the compound `CCN1CCC2(CC1)N=C(c1ccc(F)cc1)C(=S)N2C(=O)c1ccc(C)cc1`, the inhibition is 90.6% (active).

For `C=CCn1c2c(c3ccccc31)CCC2`, the inhibition is 3.67%.

Consider `Cc1cc(OCC(=O)NC2CCN(C)CC2)ccc1[N+](=O)[O-]`, for which the inhibition was -1.71%.

`CC(C)N(Cc1ccccc1)C(=O)COC(=O)c1ccccc1SCC(=O)N1CCCC1`: the inhibition is 32.7% (active).

On to `CC(=O)Nc1cccc(-c2ccnc3c2CC(C)(C(=O)NCc2ccccc2)O3)c1` (stereo not given), for which the inhibition is -11.3%.

Take `CC(=O)Nc1cccc(Nc2ccc(C#N)cc2)c1`: the inhibition was -8.06%.

Consider `COc1ccccc1OCC(=O)Nc1c2c(nn1-c1ccc(F)cc1)CS(=O)(=O)C2`, for which the inhibition was -12.4%.

On to `Cc1ccccc1CNC(=O)CCC(=O)N1Cc2ccccc2Oc2ncccc21`, for which the inhibition was -0.29%.

Take `COC(=O)C1(S(=O)(=O)C2(C(=O)OC)CCCC2)CCCC1`: the inhibition was -1.25%.

Regarding `COc1ccccc1C(=O)NN1C(=O)C2C3C=CC(O3)C2C1=O` (stereo not given), the inhibition was 1.11%.

On to `CCn1c(CNC(=O)c2cc(OC)c(OC)c(OC)c2)cc2cc(C)ccc21`, for which the inhibition is 47.9% (active).

As for `O=C(c1cc(Cl)cc(Cl)c1)N1CCC(=O)N(C(COCc2ccccc2)Cc2ccccc2)CC1` (stereo not given), the inhibition was 7.3%.

Regarding `Cc1ccc(-c2ccnc3nc(Sc4ncc(C(F)(F)F)cc4Cl)nn23)cc1`, the inhibition is -1.4%.

As to `CCOC(=O)N1CCN(C(=O)c2ccc3c(=O)n(CCc4ccc(OC)c(OC)c4)c(=O)[nH]c3c2)CC1`, the inhibition is 62.3% (active).

On to `CCOC(=O)C1CCN(Cc2ccc(-c3ccccc3)cc2)CC1`, for which the inhibition was 25.5%.

Regarding `CCCN1CNC(=S)N(CCc2ccccc2)C1`, the inhibition is -6.28%.

`O=S1(=O)C[C@@H](N2CCN(CCO)CC2)[C@H](COCc2ccccc2)N1`: the inhibition was 8.79%.
